Experimental data reported in the supplement of paper PMC11732987, “Enantioselective OTUD7B fragment discovery through chemoproteomics screening and high-throughput optimisation” (Communications Chemistry, 2025).

Key:
Experiment in all cases: log2 ratio of Biotin-Ahx-Ub-VS probe labelling (fragment/DMSO); higher = less target engagement (more negative = stronger competition), active = hit call of the paper (q ≤ 0.05, log2 ratio ≤ -1)
Conditions in all cases: compound concentration: 200 uM; treatment time: 3 h
USP9X = USP9X (UniProt Q93008)
USP9X, sequence (Q93008 whole entry, the tested form may be a part): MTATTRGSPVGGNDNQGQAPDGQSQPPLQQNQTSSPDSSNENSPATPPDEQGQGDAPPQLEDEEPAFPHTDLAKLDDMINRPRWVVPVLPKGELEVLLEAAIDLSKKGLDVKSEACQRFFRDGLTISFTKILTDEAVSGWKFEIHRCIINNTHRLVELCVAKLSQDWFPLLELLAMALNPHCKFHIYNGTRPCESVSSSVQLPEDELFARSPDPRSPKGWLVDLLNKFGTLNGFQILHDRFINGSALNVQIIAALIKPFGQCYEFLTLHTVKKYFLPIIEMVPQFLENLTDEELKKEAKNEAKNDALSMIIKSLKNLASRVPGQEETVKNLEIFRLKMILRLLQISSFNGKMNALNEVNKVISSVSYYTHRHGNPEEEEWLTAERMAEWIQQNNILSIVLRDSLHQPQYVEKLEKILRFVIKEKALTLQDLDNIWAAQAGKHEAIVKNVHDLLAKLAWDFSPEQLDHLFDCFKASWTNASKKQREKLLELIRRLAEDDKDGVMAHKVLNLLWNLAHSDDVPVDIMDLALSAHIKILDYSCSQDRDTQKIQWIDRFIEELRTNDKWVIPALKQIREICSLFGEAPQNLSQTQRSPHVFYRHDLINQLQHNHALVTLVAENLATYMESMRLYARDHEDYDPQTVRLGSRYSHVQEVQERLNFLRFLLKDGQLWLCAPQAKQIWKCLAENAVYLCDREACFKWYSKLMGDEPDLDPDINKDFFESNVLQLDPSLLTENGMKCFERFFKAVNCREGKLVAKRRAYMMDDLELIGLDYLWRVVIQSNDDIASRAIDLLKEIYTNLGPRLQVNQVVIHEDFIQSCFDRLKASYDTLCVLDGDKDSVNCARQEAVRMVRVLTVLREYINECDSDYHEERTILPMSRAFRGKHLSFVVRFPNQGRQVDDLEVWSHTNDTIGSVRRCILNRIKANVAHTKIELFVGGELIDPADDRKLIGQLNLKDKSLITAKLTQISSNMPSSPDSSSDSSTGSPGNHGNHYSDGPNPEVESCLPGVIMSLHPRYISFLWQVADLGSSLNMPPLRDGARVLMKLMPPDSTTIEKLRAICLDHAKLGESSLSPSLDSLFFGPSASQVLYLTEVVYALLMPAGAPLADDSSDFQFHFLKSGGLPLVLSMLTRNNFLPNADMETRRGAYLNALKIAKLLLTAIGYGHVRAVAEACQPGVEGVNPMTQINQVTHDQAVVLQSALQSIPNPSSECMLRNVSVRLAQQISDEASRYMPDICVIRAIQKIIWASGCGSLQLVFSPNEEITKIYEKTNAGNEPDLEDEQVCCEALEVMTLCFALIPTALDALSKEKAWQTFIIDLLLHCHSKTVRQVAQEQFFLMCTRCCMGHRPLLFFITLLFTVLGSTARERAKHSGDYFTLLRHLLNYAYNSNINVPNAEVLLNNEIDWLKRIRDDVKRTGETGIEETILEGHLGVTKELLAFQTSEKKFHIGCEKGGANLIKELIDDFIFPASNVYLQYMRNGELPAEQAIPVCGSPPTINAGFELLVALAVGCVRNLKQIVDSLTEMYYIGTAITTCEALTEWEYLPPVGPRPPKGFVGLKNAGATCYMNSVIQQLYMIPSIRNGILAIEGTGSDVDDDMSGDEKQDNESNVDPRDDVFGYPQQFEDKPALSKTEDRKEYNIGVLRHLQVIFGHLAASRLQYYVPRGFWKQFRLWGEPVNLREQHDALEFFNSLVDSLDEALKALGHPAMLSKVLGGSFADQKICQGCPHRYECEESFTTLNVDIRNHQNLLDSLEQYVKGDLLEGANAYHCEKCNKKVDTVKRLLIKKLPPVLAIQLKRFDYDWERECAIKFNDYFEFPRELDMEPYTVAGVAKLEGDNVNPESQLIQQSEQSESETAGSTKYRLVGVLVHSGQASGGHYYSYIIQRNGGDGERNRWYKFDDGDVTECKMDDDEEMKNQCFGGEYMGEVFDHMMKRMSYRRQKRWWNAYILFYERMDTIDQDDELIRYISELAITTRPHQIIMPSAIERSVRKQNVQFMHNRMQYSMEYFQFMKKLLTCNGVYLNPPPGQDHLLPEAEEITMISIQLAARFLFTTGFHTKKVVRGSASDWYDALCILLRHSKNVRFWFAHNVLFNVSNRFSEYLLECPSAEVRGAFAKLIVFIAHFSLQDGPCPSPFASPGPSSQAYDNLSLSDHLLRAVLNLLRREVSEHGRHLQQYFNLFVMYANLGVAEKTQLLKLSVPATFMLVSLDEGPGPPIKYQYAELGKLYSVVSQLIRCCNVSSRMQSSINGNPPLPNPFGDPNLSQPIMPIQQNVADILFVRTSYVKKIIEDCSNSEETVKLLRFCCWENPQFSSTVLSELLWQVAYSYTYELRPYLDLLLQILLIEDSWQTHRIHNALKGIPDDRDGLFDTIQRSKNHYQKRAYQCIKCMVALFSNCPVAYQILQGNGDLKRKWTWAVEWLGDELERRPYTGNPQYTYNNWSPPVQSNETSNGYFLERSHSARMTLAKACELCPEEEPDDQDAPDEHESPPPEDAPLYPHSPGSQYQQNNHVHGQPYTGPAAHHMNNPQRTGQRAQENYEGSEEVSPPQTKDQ
Outline: (§1)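 Using Biotin-Ahx-Ub-VS at 0.5 µM final for 1 h, DUBs were labelled in HEK293T lysate (495 µg per sample) that had first been treated in triplicate with fragment at 200 µM or vehicle for 3 h. NeutrAvidin enrichment, LysC and trypsin digestion and diaPASEF LC-MS/MS followed. Spectronaut label-free quantities were global-median-normalised. Values are average log2 fragment/vehicle ratios by unpaired t-test, using proteins with ≥2 unique peptides.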

UniProt O00487 = biological target: UniProt O00487
Outline: as §1

UniProt O00507 = biological target: UniProt O00507
UniProt O00507, sequence (O00507 whole entry): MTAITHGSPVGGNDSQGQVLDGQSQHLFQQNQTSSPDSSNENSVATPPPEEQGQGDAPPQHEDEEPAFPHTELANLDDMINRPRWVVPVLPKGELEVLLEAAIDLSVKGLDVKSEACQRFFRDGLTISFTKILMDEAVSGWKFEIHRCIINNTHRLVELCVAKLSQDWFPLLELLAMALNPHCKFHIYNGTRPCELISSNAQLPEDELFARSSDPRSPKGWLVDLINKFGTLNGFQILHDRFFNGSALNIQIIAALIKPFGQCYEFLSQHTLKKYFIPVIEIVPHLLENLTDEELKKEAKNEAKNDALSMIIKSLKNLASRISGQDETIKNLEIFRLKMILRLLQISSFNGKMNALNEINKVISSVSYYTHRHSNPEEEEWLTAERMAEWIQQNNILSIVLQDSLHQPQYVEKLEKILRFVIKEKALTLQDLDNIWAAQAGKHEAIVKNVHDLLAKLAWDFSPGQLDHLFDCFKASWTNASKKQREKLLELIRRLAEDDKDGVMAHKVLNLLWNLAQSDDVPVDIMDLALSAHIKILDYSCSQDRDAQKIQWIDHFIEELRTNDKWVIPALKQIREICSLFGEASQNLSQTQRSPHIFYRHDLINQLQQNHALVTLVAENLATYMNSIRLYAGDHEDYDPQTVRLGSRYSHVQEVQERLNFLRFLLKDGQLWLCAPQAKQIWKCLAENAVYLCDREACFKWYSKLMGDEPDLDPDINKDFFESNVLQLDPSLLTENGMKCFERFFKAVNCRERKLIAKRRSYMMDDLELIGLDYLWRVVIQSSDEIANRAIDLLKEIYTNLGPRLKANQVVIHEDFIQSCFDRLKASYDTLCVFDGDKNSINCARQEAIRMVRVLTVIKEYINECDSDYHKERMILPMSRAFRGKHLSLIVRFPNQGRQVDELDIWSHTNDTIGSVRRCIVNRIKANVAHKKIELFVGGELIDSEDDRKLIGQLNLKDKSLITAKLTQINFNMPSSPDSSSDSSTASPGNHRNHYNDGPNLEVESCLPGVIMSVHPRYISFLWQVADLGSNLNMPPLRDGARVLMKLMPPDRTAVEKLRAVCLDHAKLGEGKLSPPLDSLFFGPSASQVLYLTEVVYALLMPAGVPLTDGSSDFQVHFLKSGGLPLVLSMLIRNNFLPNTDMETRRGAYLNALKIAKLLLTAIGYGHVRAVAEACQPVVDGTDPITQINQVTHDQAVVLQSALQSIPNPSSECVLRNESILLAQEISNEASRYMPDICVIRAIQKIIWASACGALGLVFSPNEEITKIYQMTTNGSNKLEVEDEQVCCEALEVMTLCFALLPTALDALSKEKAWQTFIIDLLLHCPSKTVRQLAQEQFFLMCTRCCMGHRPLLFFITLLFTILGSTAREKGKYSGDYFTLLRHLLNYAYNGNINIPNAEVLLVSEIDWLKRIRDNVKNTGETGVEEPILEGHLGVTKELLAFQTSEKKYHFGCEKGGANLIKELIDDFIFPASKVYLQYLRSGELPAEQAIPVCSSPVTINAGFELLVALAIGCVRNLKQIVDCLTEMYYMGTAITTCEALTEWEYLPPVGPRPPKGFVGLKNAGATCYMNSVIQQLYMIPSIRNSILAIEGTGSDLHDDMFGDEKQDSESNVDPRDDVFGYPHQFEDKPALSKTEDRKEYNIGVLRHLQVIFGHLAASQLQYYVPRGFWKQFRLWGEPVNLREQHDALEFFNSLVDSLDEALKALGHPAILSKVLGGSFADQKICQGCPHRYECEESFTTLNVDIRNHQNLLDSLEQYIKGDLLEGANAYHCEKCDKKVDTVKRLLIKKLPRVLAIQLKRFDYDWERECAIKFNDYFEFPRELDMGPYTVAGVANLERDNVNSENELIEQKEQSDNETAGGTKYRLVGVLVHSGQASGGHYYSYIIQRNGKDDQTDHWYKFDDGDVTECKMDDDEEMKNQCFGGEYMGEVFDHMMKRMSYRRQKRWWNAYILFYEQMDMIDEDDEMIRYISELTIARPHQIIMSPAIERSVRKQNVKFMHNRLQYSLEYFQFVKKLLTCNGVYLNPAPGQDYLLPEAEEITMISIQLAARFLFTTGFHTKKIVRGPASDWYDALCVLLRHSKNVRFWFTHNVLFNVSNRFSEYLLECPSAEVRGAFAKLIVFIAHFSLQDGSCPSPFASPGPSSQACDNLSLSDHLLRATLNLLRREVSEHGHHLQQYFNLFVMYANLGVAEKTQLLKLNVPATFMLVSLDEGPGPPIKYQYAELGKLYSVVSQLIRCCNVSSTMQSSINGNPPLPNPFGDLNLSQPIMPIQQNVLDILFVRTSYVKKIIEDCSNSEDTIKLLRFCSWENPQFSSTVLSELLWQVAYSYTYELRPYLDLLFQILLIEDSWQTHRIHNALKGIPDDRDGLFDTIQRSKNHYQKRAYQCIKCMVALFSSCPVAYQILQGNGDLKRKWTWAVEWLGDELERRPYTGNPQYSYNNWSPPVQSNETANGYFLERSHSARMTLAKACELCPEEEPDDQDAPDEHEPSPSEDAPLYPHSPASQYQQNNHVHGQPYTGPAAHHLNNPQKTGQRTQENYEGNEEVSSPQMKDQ
Outline: as §1

UniProt P51784 = biological target: UniProt P51784
Outline: as §1

UniProt Q5T2D3 = biological target: T1, UniProt Q5T2D3
T1 sequence (whole entry): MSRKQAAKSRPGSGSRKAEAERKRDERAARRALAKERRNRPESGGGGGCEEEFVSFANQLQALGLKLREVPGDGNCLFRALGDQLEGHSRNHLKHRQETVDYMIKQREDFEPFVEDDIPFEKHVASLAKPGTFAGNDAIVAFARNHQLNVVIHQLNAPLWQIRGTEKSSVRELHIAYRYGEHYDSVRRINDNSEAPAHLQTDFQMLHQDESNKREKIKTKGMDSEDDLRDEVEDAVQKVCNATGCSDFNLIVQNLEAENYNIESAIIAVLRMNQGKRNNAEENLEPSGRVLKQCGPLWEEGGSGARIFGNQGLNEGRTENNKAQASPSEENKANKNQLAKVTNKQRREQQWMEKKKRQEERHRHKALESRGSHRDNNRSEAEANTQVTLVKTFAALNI
Outline: as §1

UniProt Q8TE49 = biological target: T2, UniProt Q8TE49
T2 sequence (whole entry): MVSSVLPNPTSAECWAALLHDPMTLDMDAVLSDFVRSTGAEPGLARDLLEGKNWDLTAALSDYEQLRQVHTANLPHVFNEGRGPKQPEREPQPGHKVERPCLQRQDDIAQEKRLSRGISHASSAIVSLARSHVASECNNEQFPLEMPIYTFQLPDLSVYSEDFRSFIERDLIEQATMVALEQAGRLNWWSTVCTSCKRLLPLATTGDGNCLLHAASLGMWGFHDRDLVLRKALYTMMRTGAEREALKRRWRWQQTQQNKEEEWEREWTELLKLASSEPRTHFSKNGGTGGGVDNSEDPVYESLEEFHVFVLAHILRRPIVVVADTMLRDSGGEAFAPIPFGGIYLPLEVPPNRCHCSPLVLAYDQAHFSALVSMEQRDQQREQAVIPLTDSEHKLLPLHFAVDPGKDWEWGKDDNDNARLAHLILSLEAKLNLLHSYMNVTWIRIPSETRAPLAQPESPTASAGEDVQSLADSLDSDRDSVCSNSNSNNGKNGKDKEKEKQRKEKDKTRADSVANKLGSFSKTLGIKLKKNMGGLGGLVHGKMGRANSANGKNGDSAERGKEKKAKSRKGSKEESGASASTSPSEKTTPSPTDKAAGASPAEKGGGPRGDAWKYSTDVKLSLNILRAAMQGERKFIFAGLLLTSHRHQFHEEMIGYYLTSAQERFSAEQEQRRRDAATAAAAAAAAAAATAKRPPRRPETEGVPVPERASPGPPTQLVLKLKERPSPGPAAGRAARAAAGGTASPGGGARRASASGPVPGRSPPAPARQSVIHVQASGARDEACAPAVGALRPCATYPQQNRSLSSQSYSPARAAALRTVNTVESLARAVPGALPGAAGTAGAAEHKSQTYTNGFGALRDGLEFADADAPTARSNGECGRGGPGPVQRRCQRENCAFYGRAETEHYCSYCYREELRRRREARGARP
Outline: as §1

UniProt Q9P2H5 = biological target: T3, UniProt Q9P2H5
T3 sequence (whole entry): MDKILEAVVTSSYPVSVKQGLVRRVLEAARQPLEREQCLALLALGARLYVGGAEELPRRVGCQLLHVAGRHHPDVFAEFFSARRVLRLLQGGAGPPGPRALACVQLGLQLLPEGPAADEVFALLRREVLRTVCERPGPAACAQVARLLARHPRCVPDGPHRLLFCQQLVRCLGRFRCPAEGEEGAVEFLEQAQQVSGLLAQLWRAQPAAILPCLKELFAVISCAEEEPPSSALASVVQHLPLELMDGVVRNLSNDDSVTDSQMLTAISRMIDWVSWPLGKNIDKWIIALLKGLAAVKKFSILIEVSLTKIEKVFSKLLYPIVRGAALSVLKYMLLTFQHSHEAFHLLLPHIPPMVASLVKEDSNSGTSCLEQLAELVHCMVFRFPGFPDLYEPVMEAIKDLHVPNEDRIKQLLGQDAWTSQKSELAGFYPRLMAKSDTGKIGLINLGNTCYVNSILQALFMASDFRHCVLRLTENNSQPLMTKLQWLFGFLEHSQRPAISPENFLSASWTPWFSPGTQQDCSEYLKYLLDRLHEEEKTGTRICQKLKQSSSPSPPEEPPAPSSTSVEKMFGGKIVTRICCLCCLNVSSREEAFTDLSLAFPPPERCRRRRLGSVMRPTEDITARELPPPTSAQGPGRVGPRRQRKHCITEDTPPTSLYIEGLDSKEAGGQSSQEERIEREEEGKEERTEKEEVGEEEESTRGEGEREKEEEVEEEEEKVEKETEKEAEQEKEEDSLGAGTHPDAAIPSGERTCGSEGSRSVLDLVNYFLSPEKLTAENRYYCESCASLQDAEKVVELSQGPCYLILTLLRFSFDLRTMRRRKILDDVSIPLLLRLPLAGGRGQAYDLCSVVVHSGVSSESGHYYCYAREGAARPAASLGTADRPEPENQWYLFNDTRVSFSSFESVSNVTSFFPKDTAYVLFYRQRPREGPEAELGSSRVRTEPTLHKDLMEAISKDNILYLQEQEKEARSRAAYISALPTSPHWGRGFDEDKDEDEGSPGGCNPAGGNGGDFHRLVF
Outline: as §1

UniProt Q9UGI0 = biological target: T4, UniProt Q9UGI0
T4 sequence (whole entry): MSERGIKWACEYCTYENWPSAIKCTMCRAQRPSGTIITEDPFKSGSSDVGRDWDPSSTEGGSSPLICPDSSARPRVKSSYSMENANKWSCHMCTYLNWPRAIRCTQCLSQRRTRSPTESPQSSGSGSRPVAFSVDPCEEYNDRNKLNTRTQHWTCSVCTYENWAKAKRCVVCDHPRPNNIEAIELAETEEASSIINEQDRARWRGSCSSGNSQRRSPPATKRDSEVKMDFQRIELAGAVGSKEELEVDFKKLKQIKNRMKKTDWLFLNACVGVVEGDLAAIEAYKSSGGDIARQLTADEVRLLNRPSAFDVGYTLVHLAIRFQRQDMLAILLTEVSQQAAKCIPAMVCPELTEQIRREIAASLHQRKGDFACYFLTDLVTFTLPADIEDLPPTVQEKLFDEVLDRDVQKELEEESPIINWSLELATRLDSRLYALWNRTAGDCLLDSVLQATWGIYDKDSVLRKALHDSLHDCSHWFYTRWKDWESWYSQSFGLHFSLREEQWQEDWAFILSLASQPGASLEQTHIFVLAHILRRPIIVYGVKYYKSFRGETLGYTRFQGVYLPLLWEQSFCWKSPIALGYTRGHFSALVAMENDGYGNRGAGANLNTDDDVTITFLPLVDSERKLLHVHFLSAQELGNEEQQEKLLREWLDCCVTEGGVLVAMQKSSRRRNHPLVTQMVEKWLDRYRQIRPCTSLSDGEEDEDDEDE
Outline: as §1

YOD1 = biological target: T5, YOD1 (UniProt Q5VVQ6)
T5 sequence (whole entry): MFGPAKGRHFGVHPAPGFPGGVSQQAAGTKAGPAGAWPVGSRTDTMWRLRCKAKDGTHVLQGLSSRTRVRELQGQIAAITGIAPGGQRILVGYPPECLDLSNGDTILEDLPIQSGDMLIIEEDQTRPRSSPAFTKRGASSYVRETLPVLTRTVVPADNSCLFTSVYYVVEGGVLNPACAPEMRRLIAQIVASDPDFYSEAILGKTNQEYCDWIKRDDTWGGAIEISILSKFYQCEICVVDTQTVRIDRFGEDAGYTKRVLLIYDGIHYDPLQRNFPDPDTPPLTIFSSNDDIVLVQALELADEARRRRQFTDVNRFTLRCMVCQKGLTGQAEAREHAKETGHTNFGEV
Outline: as §1

Measured: log2 ratio of Biotin-Ahx-Ub-VS probe labelling

CCN(C(=O)CCl)C1CCS(=O)(=O)C1 (centres undefined)
inactive: USP9X -0.112 | UniProt O00487 0.0162 | UniProt O00507 0.545 | UniProt P51784 -0.0519 | UniProt Q5T2D3 0.00795 | UniProt Q8TE49 -0.222 | UniProt Q9P2H5 -0.211 | UniProt Q9UGI0 -0.289 | YOD1 0.133
